For 15 molecules, growth results are on record in PubChem BioAssay (NCI).

Molecules are shown by their SMILES. This is part of a sample that, as a whole, favours compounds with a hit. Of some 83,000 tested, about 20% had one in any assay.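 Percent growth is the endpoint: 0 to 100 indicates growth inhibition (40 means 60% inhibition), 0 means no net growth, and negative values indicate cell death.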 A number with no mark means an inactive call. Activity calls are given as the source filed them. Rule for the calls: active = growth percent below 10; inactive = the rest.

What all share (assay): NCI-60 one-dose screen, 48 h (100 = growth as untreated, 0 = no growth, -100 = all killed)
The subject of test [1] is HCT-15 colon. As to conditions: 10 µM unless noted.
In test [2] the test system is HT29 colon. As to conditions: 10 µM unless noted.
Test [3] deals with SNB-75 CNS. Conditions: 10 µM unless noted.
Test [4] concerns SNB-19 CNS. Conditions: 10 µM unless noted.
Test [5] deals with U251 CNS. Conditions: 10 µM unless noted.
Test [6] deals with PC-3 prostate. Conditions: 10 µM unless noted.
Test [7] concerns SK-MEL-5 melanoma. As to conditions: 10 µM unless noted.
For test [8], the system named is UACC-62 melanoma. As to conditions: 10 µM unless noted.
For test [9], the system named is LOX IMVI melanoma. As to conditions: 10 µM.
Test [10] concerns SK-MEL-28 melanoma. Conditions: 10 µM unless noted.

As for `c1ccc(-c2cccc(-c3ccccn3)n2)nc1`, the growth is 28% in test [1]; 26% in [2]; 49% in [3]; 27.9% in test [4]; 14.5% in test [5]; 31.2% in test [6]. In addition, the growth in [7] is -50.8% (active); in test [8] it was 3.51% (active); in [9], -0.708% (active); in test [10] it was 33%.
Regarding `Oc1c(Cl)cc(Cl)cc1C=NCC1CCC(CN=Cc2cc(Cl)cc(Cl)c2O)CC1` (stereo not given), the growth in test [1] is 84.9%; in [2] it was 103%; in test [3] it was 66.9%; in test [4], 79.8%; in test [5], 83%; in test [6] it was 77.6%. For the same molecule, the growth in [7] was 94.4%; in [8] it was 97.7%; in test [9] it was 69.6%; in test [10], 89.2%.
Consider `Cc1cc2cccnc2c2ncccc12`, for which the growth in test [1] was 37%; in test [2] it was 19.7%; in test [3], 2.75% (active); in [4] it was 34.1%; in [5], 17.2%; in test [6], 47.3%. In addition, the growth in [7] is 3.03% (active); in [8], 0.859% (active); in test [9], 14.8%; in test [10] it was 32.2%.
`O=[N+]([O-])c1cc(-c2ccccc2)c(O)c([N+](=O)[O-])c1`: the growth is 79.4% in test [1]; 92.4% in test [2]; 74.3% in test [3]; 68.2% in test [4]; 84.2% in test [5]; 78.3% in test [6]. Moreover, the growth in test [7] was 29.2%; in [8], 32%; in test [9], 82.9%; in test [10], 66.2%.
For `CCCCCCCCCCCCCCCCCC[S+](C)CC` (stereo not given), the growth in test [1] is 38.8%; in test [2], 4.75% (active); in test [3], -25.1% (active); in test [4], 8.74% (active); in [5], -57.5% (active); in test [6], 36.3%. Moreover, the growth is -99.1% (active) in test [7], 19.3% in test [8], -51.6% (active) in test [9] and 48.6% in test [10].
`CN1CSC(=S)N(Cc2ccccc2)C1`: the growth in test [1] is 84.8%; in [2], 24.9%; in test [3], 98.1%; in test [4] it was 95.5%; in [5], 100%; in [6], 95.4%. For the same molecule, the growth was 96.8% in [7], 85.8% in test [8], 11.3% in test [9] and 120% in test [10].
Consider `CCCCCC[C@@H](O)C/C=C\CCCCCCCC(=O)OCCOC`, for which the growth in test [1] is 103%; in test [2] it was 101%; in test [3] it was 90%; in [4], 97.8%; in test [5], 105%; in test [6], 90.4%. Moreover, the growth in test [7] was 96.2%; in test [8], 90.6%; in [9], 86%; in [10], 105%.
With `CN(C)c1ccc(C(=C2C=CC(=[N+](C)C)C=C2)c2ccc(N(C)C)cc2)cc1`, the growth in [1] is -19.3% (active); in test [2], -19.7% (active); in [3], -49.7% (active); in [4], -75.5% (active); in test [5], -87.9% (active); in test [6], -31.3% (active). Besides, the growth in test [7] was -98.8% (active); in [8], -54% (active); in test [9], -70.2% (active); in [10] it was -79.6% (active).
`O=Nc1ccc2ccccc2c1O`: the growth in test [1] was 66.5%; in [2] it was 46.8%; in [3] it was 120%; in test [4], 97.6%; in test [5], 55.9%; in test [6] it was 44.9%. The growth in test [7] is 47.6%; in test [8] it was 27.1%; in [9] it was 7.44% (active); in test [10] it was 83.8%.
For `N#CC(I)CS(=O)(=O)c1ccccc1` (stereo not given), the growth in test [1] is 64.2%; in [2] it was 50.9%; in test [3] it was 95.5%; in test [4], 94.8%; in [5], 91.2%; in test [6], 90.8%. Also, the growth was 97.5% in test [7], 84.4% in test [8], 70.8% in test [9] and 97% in test [10].
Consider `Cc1c(O)ccc(SC#N)c1C`, for which the growth in [1] was 96.9%; in [2], 112%; in test [3] it was 95.3%; in test [4] it was 96.5%; in test [5], 101%; in [6], 86.1%. The growth in test [7] was 106%; in [8], 94.6%; in test [9] it was 101%; in test [10], 99.5%.
Consider `Cc1cccc2c(N)c3ccccc3nc12`, for which the growth in test [1] was -8.39% (active); in [2], -7.57% (active); in test [3], 2.93% (active); in test [4], 27.5%; in [5] it was -17.6% (active); in test [6], -18.7% (active). In addition, the growth was -77.2% (active) in test [7], -57.6% (active) in [8], -57.3% (active) in test [9] and -41.1% (active) in test [10].
In the case of `Cc1cc(C)c([I+]c2c(C)cc(C)cc2C)c(C)c1`, the growth in [1] is 25.7%; in test [2], -10.5% (active); in [3] it was -60% (active); in [4], -78.3% (active); in test [5], -88.7% (active); in test [6], -16.7% (active). Besides, the growth in test [7] was -96.8% (active); in test [8] it was -92.6% (active); in test [9], -89.2% (active); in test [10], -61.4% (active).
`NCCCN(CCCN)CCCNCc1c2ccccc2c(CNCCCN(CCCN)CCCN)c2ccccc12`: the growth is 110% in test [1]; 91.9% in [2]; 104% in test [3]; 106% in test [4]; 115% in test [5]; 90.8% in [6]. Besides, the growth was 98.6% in test [7], 98.2% in [8], 99.8% in [9] and 106% in [10].
As for `O=[N+]([O-])/C(=C/c1ccccc1)c1ccccc1`, the growth is 99.6% in test [1]; 99% in test [2]; 106% in test [3]; 110% in [4]; 97.4% in test [5]; 100% in test [6]. The growth in test [7] was 103%; in test [8], 108%; in test [9], 96.3%; in test [10], 100%.
